The values below come from PubChem BioAssay (NCI).

About 83,000 compounds went through this panel and 20% of them were active in at least one assay; those are over-represented in the sample as a whole.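 Percent growth is the endpoint: 0 to 100 indicates growth inhibition (40 means 60% inhibition), 0 means no net growth, and negative values indicate cell death.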 Unmarked numbers belong to inactive results. Calls of active or inactive are those of the source. How the source made its calls: active means growth percent below 10; inactive means the rest.

Test systems include T-47D breast; BT-549 breast; MDA-MB-435 melanoma; SW-620 colon; MCF7 breast; HCT-116 colon; HCC-2998 colon; KM12 colon.
Holding throughout (assay): NCI-60 one-dose screen, 48 h (100 = growth as untreated, 0 = no growth, -100 = all killed)
Holding throughout (details): 10 µM unless noted

For the compound `O=C1NC(=S)NC(=O)C1=Cc1cccc(C=C2C(=O)NC(=S)NC2=O)c1`, the growth in the assay with T-47D breast is 97.7%; with BT-549 breast, 87.5%; in the assay with MDA-MB-435 melanoma, 108%; with SW-620 colon, 106%; with MCF7 breast, 96.8%; in the assay with HCT-116 colon, -76% (active). Moreover, the growth with HCC-2998 colon and in the assay with KM12 colon was 107% throughout.
With `O=C1c2ccccc2-c2c1c1c(NCCCO)nc3ccccc3c1n2Cc1ccccc1`, the growth in the assay with T-47D breast is 78.2%; in the assay on BT-549 breast, -37.7% (active); in the assay with MDA-MB-435 melanoma it was 18.2%; in the assay on SW-620 colon, 25.2%; in the assay with MCF7 breast it was -23.2% (active); in the assay with HCT-116 colon, -57.3% (active). Also, the figures for the growth in the assay on HCC-2998 colon and in the assay with KM12 colon were 26.1% and 38.3%, respectively.
In the case of `O=C(CCN1CCCC1)Nc1ccc2c(Nc3ccccc3)c3ccccc3nc2c1`, the growth in the assay with T-47D breast was 18.6%; in the assay on BT-549 breast it was 41%; in the assay on MDA-MB-435 melanoma, -93.5% (active); with SW-620 colon, -27.9% (active); in the assay on MCF7 breast, -13.5% (active); in the assay with HCT-116 colon it was -45.4% (active). Moreover, the growth in the assay with HCC-2998 colon is -74.1% (active); in the assay on KM12 colon it was 16.1%.
Regarding `COc1cccc(CNCCN2C(=O)c3ccc4c5c(ccc(c35)C2=O)C(=O)N(CCNCc2cccc(OC)c2)C4=O)c1`, the growth with T-47D breast is 97.4%; in the assay on BT-549 breast, 96.1%; with MDA-MB-435 melanoma it was 118%; in the assay with SW-620 colon it was -33% (active); in the assay with MCF7 breast, 9.83% (active); in the assay with HCT-116 colon it was -41.6% (active). Moreover, the growth was 97.8% in the assay with HCC-2998 colon and 82.4% with KM12 colon.
For the compound `COc1cccc(/C=C2\COc3ccc(-c4ccccc4)cc3C2=O)c1`, the growth with T-47D breast is -6.21% (active); in the assay with BT-549 breast, 13.1%; with MDA-MB-435 melanoma, -25.8% (active); in the assay with SW-620 colon, -55.6% (active); in the assay with MCF7 breast, -3.38% (active); in the assay on HCT-116 colon, -23.8% (active). The growth is 19.4% with HCC-2998 colon and -37.3% (active) with KM12 colon.
For `CCOC(=O)c1c(O)cc(-c2ccccc2)cc1-c1sc(N(C)Cc2ccccc2)nc1Cl`, the growth was 93.5% in the assay with T-47D breast; 42.7% in the assay with BT-549 breast; 101% in the assay with MDA-MB-435 melanoma; 96.5% in the assay on SW-620 colon; 94% with MCF7 breast; -85.6% (active) in the assay on HCT-116 colon. In addition, the growth in the assay with HCC-2998 colon was 103%; in the assay with KM12 colon, 104%.
For `CCN1C(=O)N(CC)C2C1NN=c1s/c(=C3\C(=O)Nc4ccccc43)c(=O)n12` (centres undefined), the growth with T-47D breast was 15.6%; in the assay with BT-549 breast, 59.8%; in the assay on MDA-MB-435 melanoma, -27.3% (active); with SW-620 colon, 26.1%; with MCF7 breast, 28.7%; with HCT-116 colon, 14.2%. Also, the growth in the assay with HCC-2998 colon is 31.8%; in the assay with KM12 colon, 15.1%.
Turning to `O=C1c2ccccc2C(=O)c2c(NCCN=Cc3ccccc3O)cccc21`, the growth in the assay with T-47D breast is 63.6%; in the assay with BT-549 breast, 73.4%; in the assay with MDA-MB-435 melanoma, 71.5%; with SW-620 colon it was 35.4%; in the assay with MCF7 breast, 32.4%; with HCT-116 colon, 15.4%. Also, the growth in the assay on HCC-2998 colon was 30.9%; with KM12 colon, 48.7%.
On to `C/C(=C(/c1ccccc1)c1ccc(OCC(O)CN2CCOCC2)cc1)c1ccccc1` (centres undefined), for which the growth in the assay with T-47D breast is 60.3%; in the assay on BT-549 breast, 93.3%; in the assay on MDA-MB-435 melanoma, 90.7%; with SW-620 colon, 88.6%; with MCF7 breast, 84.2%; with HCT-116 colon it was 46.3%. The growth is 102% in the assay on HCC-2998 colon and 63.6% in the assay on KM12 colon.
Take `COc1ccc(-c2nn(Cc3ccccc3)c3c2-c2oncc2CC3)cc1OC`: the growth in the assay on T-47D breast was 84.8%; in the assay with BT-549 breast it was 92.7%; with MDA-MB-435 melanoma it was 95.2%; with SW-620 colon it was 118%; in the assay with MCF7 breast, 87.7%; in the assay on HCT-116 colon it was 107%. Moreover, the growth in the assay with HCC-2998 colon was 107%; with KM12 colon, 99.6%.
Consider `CC(=O)c1cccc(NS(=O)(=O)c2cccc(C(=O)Nc3ccc(Br)cc3)c2)c1`, for which the growth in the assay with T-47D breast was 26.7% [25 µM]; with BT-549 breast, 46.9% [25 µM]; in the assay on MDA-MB-435 melanoma, 37.6% [25 µM]; with SW-620 colon, 67.4% [25 µM]; in the assay with MCF7 breast it was 49% [25 µM]; with HCT-116 colon, 39.9% [25 µM]. Moreover, the growth in the assay with HCC-2998 colon was 79.7% [25 µM]; in the assay on KM12 colon, 56% [25 µM].
For `N#Cc1cc(-c2nc3ccccc3s2)c(=O)n(NS(=O)(=O)c2ccc(Cl)cc2)c1N`, the growth in the assay on T-47D breast is 96.6%; in the assay on BT-549 breast, 105%; with MDA-MB-435 melanoma it was 101%; with SW-620 colon it was 97.7%; with MCF7 breast it was 99.9%; in the assay on HCT-116 colon, 98.5%. Besides, the results for the growth in the assay on HCC-2998 colon and with KM12 colon were 111% and 102%, respectively.
In the case of `N#C/C(=C\c1ccc(Br)cc1)n1nnc2cccc(F)c21`, the growth with T-47D breast is 21.7%; in the assay with BT-549 breast it was 17.6%; in the assay on MDA-MB-435 melanoma, -18% (active); in the assay on SW-620 colon, -48% (active); in the assay on MCF7 breast it was 12.6%; in the assay with HCT-116 colon, 2.67% (active). Moreover, the growth with HCC-2998 colon was 19.2%; in the assay with KM12 colon, 7.22% (active).
`CCN(CC)CCOC(COc1cc(C)cc(C)c1)COc1cc(C)cc(C)c1`: the growth in the assay on T-47D breast was 18.8%; in the assay with BT-549 breast, 50.9%; in the assay with MDA-MB-435 melanoma, 19.5%; in the assay on SW-620 colon, 24.1%; with MCF7 breast, 17.5%; in the assay on HCT-116 colon it was 7.06% (active). Besides, the growth is 16.8% in the assay with HCC-2998 colon and 31.7% with KM12 colon.
In the case of `COc1ccccc1C(C[N+](=O)[O-])c1c(-c2ccccc2)[nH]c2cc(C)ccc12` (centres undefined), the growth is 32.2% with T-47D breast; 80.1% with BT-549 breast; 13.8% in the assay with MDA-MB-435 melanoma; 54.6% in the assay with SW-620 colon; 55.6% in the assay with MCF7 breast; 53.8% in the assay with HCT-116 colon. Besides, the growth in the assay with HCC-2998 colon was 93.6%; in the assay on KM12 colon, 63.1%.
For the compound `c1ccc(CCSc2ncnc3nc[nH]c23)cc1`, the growth is 74.2% with T-47D breast; 117% in the assay on BT-549 breast; 79.5% with MDA-MB-435 melanoma; 94.1% in the assay with SW-620 colon; 88.3% in the assay on MCF7 breast; 88.1% in the assay with HCT-116 colon. Besides, the growth in the assay on HCC-2998 colon was 97.1%; in the assay with KM12 colon, 93.6%.
As to `CCN(CC)CCSCCCNc1c(C)cnc2cc(Cl)ccc12`, the growth with T-47D breast was 96.5%; with BT-549 breast, 85.6%; with MDA-MB-435 melanoma, 85.1%; in the assay with SW-620 colon, 88.3%; with MCF7 breast, 79.4%; with HCT-116 colon it was 52.9%. For the same compound, the growth in the assay with HCC-2998 colon is 91%; in the assay with KM12 colon, 91.6%.
With `Cc1nc2sc(C(=O)Nc3cccc(Br)c3)c(N)c2cc1C(=O)c1ccc(C(F)(F)F)cc1`, the growth was 95.1% with T-47D breast; 95.7% with BT-549 breast; 87.9% in the assay on MDA-MB-435 melanoma; 72.2% in the assay on SW-620 colon; 70% in the assay with MCF7 breast; 56.1% in the assay on HCT-116 colon. The growth is 86.9% with HCC-2998 colon and 84.8% with KM12 colon.
On to `FC(F)(F)c1cccc(Nc2ccccc2)c1`, for which the growth with T-47D breast is 101%; with BT-549 breast it was 98.2%; in the assay on MDA-MB-435 melanoma, 101%; with SW-620 colon, 101%; in the assay on MCF7 breast, 93.5%; with HCT-116 colon, 95.2%. For the same compound, the growth with HCC-2998 colon was 98.9%; in the assay with KM12 colon, 102%.
With `NC(=S)N/N=C(/c1ccccc1)c1ccccc1N`, the growth with T-47D breast was 43.7%; in the assay with BT-549 breast, 104%; with MDA-MB-435 melanoma, 90.4%; with SW-620 colon, 79.2%; with MCF7 breast, 39.7%; in the assay with HCT-116 colon, 3.36% (active). For the same compound, the growth in the assay with HCC-2998 colon was 113%; in the assay on KM12 colon, 98.9%.
On to `CC1(C)CN(Cc2ccccc2)CCN1Cc1ccccc1`, for which the growth in the assay on T-47D breast is 100%; with BT-549 breast, 109%; with SW-620 colon, 97.6%; in the assay on MCF7 breast, 114%; with HCT-116 colon it was 101%; in the assay on HCC-2998 colon, 106%. Also, in the assay on KM12 colon, the growth is 104%.
Regarding `CC(C)C1C2=C(NCCN1C(=O)Cc1ccccc1)C(C)(C)N(Cc1ccccc1)C2=O` (centres undefined), the growth with T-47D breast was 91.8%; in the assay with BT-549 breast it was 99.7%; in the assay with SW-620 colon, 92.5%; with MCF7 breast, 95.3%; in the assay on HCT-116 colon, 91.7%; in the assay on HCC-2998 colon, 101%. Moreover, the growth with KM12 colon is 107%.
Regarding `Fc1ccc2nc3c(cc2c1)CSc1nnc(-c2ccc[nH]c2=S)n1N3`, the growth was 84.1% in the assay on T-47D breast; 97.7% in the assay on BT-549 breast; 93.5% in the assay with SW-620 colon; 98.7% in the assay with MCF7 breast; 92.7% in the assay with HCT-116 colon; 103% with HCC-2998 colon. Besides, in the assay on KM12 colon, the growth was 106%.
On to `CN1CCN(c2cnc(C(=O)Nc3cc(F)cc4cccnc34)cn2)CC1`, for which the growth in the assay on T-47D breast was 28.5%; with BT-549 breast it was 62.2%; in the assay on SW-620 colon, 39.6%; in the assay with MCF7 breast, 9.71% (active); with HCT-116 colon it was 9.87% (active); in the assay on HCC-2998 colon, 93%. For the same compound, in the assay with KM12 colon, the growth is 95%.
Take `Cn1c(COC(=O)N2CCCCC2)nc2c(N3CCOCC3)nc(-c3ccccc3)nc21`: the growth was -38.4% (active) in the assay with T-47D breast; -37.7% (active) in the assay with BT-549 breast; -69.1% (active) with SW-620 colon; -65.3% (active) with MCF7 breast; -59.3% (active) in the assay with HCT-116 colon; -76.4% (active) in the assay with HCC-2998 colon. The growth in the assay with KM12 colon is -73.8% (active).
For the compound `CN1CCCC1=Nc1ccccc1`, the growth was 106% with T-47D breast; 130% with BT-549 breast; 112% in the assay on SW-620 colon; 97.2% in the assay with MCF7 breast; 114% with HCT-116 colon; 110% in the assay on HCC-2998 colon. Besides, in the assay with KM12 colon, the growth was 114%.
Take `O=C(N/N=C/c1ccc(O)c(O)c1)c1sc2ccccc2c1Cl`: the growth in the assay with T-47D breast is 62.3%; in the assay on BT-549 breast, 84.4%; in the assay with SW-620 colon it was 75.2%; with MCF7 breast it was 54.4%; in the assay on HCT-116 colon it was 80%; in the assay with HCC-2998 colon it was 96.5%. Moreover, the growth in the assay on KM12 colon was 89%.
